Screening data: PubChem BioAssay, National Center for Advancing Translational Sciences (NCATS)
GLS inhibitor = qHTS for Inhibitors of Glutaminase (GLS); GLS enzymatic activity, qHTS titration; Potency, µM (series often up to 45.5 µM), actives largely listed as inhibitors; actives 0.21% (n = 410,000); AID 624170, 2012
Target sequence (O94925 whole entry, looked up): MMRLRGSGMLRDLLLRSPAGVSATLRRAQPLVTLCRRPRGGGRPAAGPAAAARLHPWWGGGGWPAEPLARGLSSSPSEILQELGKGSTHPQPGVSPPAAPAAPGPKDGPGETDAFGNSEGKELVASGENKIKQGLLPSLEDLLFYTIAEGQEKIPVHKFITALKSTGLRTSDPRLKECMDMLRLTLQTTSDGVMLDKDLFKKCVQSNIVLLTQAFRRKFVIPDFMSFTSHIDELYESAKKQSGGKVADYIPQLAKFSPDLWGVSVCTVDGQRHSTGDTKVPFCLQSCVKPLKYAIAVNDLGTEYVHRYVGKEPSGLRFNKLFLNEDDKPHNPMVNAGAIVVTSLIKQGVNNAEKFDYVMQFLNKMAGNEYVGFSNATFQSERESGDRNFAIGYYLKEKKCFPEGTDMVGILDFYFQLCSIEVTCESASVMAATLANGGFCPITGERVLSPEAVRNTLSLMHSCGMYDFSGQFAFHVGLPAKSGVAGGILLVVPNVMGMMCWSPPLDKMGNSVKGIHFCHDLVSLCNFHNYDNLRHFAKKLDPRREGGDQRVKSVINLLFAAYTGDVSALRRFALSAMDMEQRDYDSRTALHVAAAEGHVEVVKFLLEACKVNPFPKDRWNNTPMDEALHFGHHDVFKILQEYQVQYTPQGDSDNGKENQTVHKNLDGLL
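Assay buffer: 45 mM KH2PO4 pH 8.2, 0.02% Tween-20. hKGA acts on L-glutamine (1 mM solution added); product glutamate is reported by an oxidase/peroxidase Amplex Red coupling, with fluorescence taken at baseline and 30 min.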
TrxR1 substrate = qHTS Assay for Substrates of Mammalian Selenoprotein Thioredoxin Reductase 1 (TrxR1): qHTS; purified TrxR1 substrate turnover, NADPH consumption readout; Potency, µM (highest dose often 114 µM); actives 0.01% (n = 390,000); further: nearly all actives have a fitted effect of over 50% in size
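Rat TrxR1, dispensed at 90 nM, was prereduced with 400 uM NADPH (final) for 5 min at ~22 deg C, then incubated with compound 15 min before 400 uM selenite. A first-read NADPH fluorescence drop versus no-compound background flagged substrates.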
mIDH1 inhibitor = qHTS for Inhibitors of mutant isocitrate dehydrogenase 1 (IDH1): qHTS; Isocitrate dehydrogenase [NADP] cytoplasmic (Homo sapiens), O75874; IDH1-R132H enzyme, NADPH consumption, diaphorase/resazurin fluorescence; Potency, µM (titrated, usually from 76.6 µM), hits mostly inhibitors; actives 0.093% (n = 390,000); further: nearly all actives have a fitted effect of over 65% in size
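IDH1-R132H (0.5 ug/mL dispensed) in pH 7.5 Tris buffer was preincubated 30 min with compound, then given a substrate mix of 0.016 mM NADPH and 2 mM alpha-KG for 80 min at room temperature; remaining NADPH was read by diaphorase/resazurin fluorescence.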
rTrxR1 inhibitor = qHTS Assay for Inhibitors of Mammalian Selenoprotein Thioredoxin Reductase 1 (TrxR1): qHTS | Thioredoxin reductase 1, cytoplasmic (Rattus norvegicus), O89049 | recombinant rTrxR1, NADPH fluorescence consumption, selenite substrate | Potency, µM (titrated, usually from 114 µM), hits mostly inhibitors | actives 1% (n = 390,000); further: nearly all actives have a fitted effect of over 65% in size
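Rat TrxR1 (90 nM in the dispensed reagent) was pre-reduced with 400 uM NADPH for 5 min at room temperature, then incubated with compound for 15 min. After 400 uM selenite was added, NADPH fluorescence (Ex 340/Em 450 nm) was followed for 8 min.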
PKM2 act = qHTS Assay for Activators of Human Muscle isoform 2 Pyruvate Kinase; Pyruvate kinase PKM (Homo sapiens), P14618; purified PKM2, Kinase-Glo ATP luminescence, activation; response scale: 0% is enzyme alone, no compound; Potency, µM (top dose mostly 57.5 µM), hits mostly activators; actives 0.34% (n = 260,000); AID 1631, 2009; further: nearly all actives have a fitted effect of over 55% in size
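Purified hPK-M2 (>95%) run at intermediate activity with 0.1 mM ADP and 0.5 mM PEP in 50 mM imidazole pH 7.2, KCl, MgCl2; 1 h room temperature. ATP formed read by Kinase-Glo luminescence; normalized to uninhibited and no-enzyme controls.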
LDHA block = qHTS assay for inhibitors of human lactate dehydrogenase; L-lactate dehydrogenase A chain (Homo sapiens), P00338; actives 0.15% (n = 480,000); activity change, % (values are at about 110 or 230 µM); purified LDHA, NADH/diaphorase-resazurin fluorescence; stronger effect = lower value; in the data active means activity change below about -30%; inconclusive means mostly about -25% to -30%
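Human LDH5 at 2 nM final in Tris HCl pH 7.4 with 0.06 mM NADH and 0.2 mM pyruvate, reacted 5 minutes at room temperature. Remaining NADH coupled via diaphorase/resazurin; resorufin fluorescence read at 0 and 20 minutes, normalized to enzyme-free and DMSO wells.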
Numbers stand for hits; - = inactive; ? = inconclusive; . = no result given; [ ] = dose if it differs, or a comment. Hits are enriched below; roughly 1.4% of the tested compounds scored in any of these assays. Unless noted, the call rests on the fitted dose curve; in most records, active means well fitted curve in the direction sought with a large enough effect; inconclusive means small, poorly fitted or top-dose-only effect, or another doubt; inactive means no such curve, though single readings can be large; an effect the other way counts as inactive or inconclusive.

SMILES	GLS inhibitor	TrxR1 substrate	mIDH1 inhibitor	rTrxR1 inhibitor	PKM2 act	LDHA block
COc1ccc(OC)c(NC(=O)CSc2ccc(-c3ccco3)nn2)c1	-	-	-	4µM	-	-
COc1ccc(C(C)=O)cc1COc1ccccc1[N+](=O)[O-]	-	-	-	35.5µM	-	-
COC1=CC(=O)c2c(ccc3ncnc(N)c23)C1=O	-	79µM	-	?	.	-
O=C(Nc1nnc(-c2cccs2)o1)c1cccc(F)c1	-	-	-	-	.	-
CCOc1ccc(NC(=O)CSc2ncn[nH]2)c([N+](=O)[O-])c1	-	-	-	-	15.8µM	-
C=C1C(=O)O[C@@H]2[C@H]3O[C@]3(C)CC/C=C(\C)CC[C@@H]12	-	-	-	56.2µM	.	-
CCc1ccccc1N=C1S/C(=C/c2ccccc2OCC(=O)N2CCOCC2)C(=O)N1C	-	-	-	-	-	-
CCOC(=O)Cc1csc(NC(=O)NC2(C(F)(F)F)Oc3ccc(Cl)cc3O2)n1 (stereo not given)	?	-	-	8.91µM	-	-
COc1ccc(OC)c(C2CCCN2C(=O)CSc2n[nH]c(-c3ccccc3)n2)c1 (stereo not given)	.	.	.	.	.	-
CCc1cccc(NS(=O)(=O)c2ccc(-c3coc(C)n3)cc2)c1	.	.	.	.	.	-
CC1(C)c2ccccc2N2CCC(=O)NC21/C=C/c1ccco1 (stereo not given)	-	-	-	40µM	-	-
COc1cc(/C=C2\C(=O)ON=C2c2ccc(Cl)cc2)ccc1O	-	-	-	20µM	.	-
CCc1ccc(/C=C/C(=O)C2C(=O)c3ccccc3C2=O)cc1	-	-	-	-	-	-
Cc1ccc(Cl)cc1Nc1cc(Cl)c2nonc2c1[N+](=O)[O-]	.	.	.	.	.	-
COc1cc(C2CC(=O)Nc3c2cnn3-c2nc3ccccc3s2)cc(OC)c1O (stereo not given)	.	.	.	.	.	-
COc1cc(/C=C2/SC(=S)NC2=O)ccc1OS(=O)(=O)c1ccc(C)cc1	?	-	?	-	-	-34.3
C(=Nc1ccc(N2CCOCC2)cc1)c1c[nH]c2ccccc12	11.2µM	-	-	-	-	-
O=C(CC(Nc1ccc(Cl)cc1)C(=O)O)c1ccccc1 (stereo not given)	-	-	-	28µM	-	-
CCOC(=O)c1cc([N+](=O)[O-])cc([N+](=O)[O-])c1Sc1ncnc2nc[nH]c12	-	-	-	0.45µM	.	-
O=C(Cc1csc(-c2cccs2)n1)Oc1ccc(Cl)c2ccccc12	.	.	.	.	.	-
CCOC(=O)c1[nH]c2ccccc2c1NC(=O)c1ccc(S(=O)(=O)N(C)C)cc1	-	-	-	-	-	-
CC(/C=C/c1ccco1)=N\NC(=O)C(O)c1ccccc1 (stereo not given)	-	-	-	17.8µM	-	-
CN(C)Cc1c(C(=O)N/N=C/c2cccc(OCc3c(F)cccc3Cl)c2)nnn1-c1nonc1N	-	-	-	-	.	-
Cc1cc(O)cc(O)c1C(=O)Cc1ccccc1	-	-	-	-	-	-
Oc1ccc2ccccc2c1C=Nc1ccc(N2CCOCC2)cc1	-	-	-	-	-	-
SMILES	GLS inhibitor	TrxR1 substrate	mIDH1 inhibitor	rTrxR1 inhibitor	PKM2 act	LDHA block
O=C1c2ccccc2C(=O)N1/N=C/c1ccc(O)c(O)c1	2.51µM	-	-	-	-	-
CC1CCc2c(sc(NC(=O)c3ccccc3OC(F)F)c2C(N)=O)C1 (stereo not given)	.	.	.	.	.	-
CCOc1ccc(S(=O)(=O)N(CC(=O)Nc2cccc(C)c2)c2ccccc2)cc1	.	.	.	.	.	-34
CC(=O)Nc1ccc(NC(=O)CC2Sc3ccc(C(F)(F)F)cc3NC2=O)cc1 (stereo not given)	.	.	.	.	.	-
Cc1cccc(NC(=O)c2cc(-c3ccc(C)o3)nc3ccccc23)c1	.	.	.	.	.	-
COc1cccc(OCc2cc(C3C(C#N)=C(N)Oc4n[nH]c(C)c43)ccc2OC)c1 (stereo not given)	.	.	.	.	.	-
COc1ccc(CCN(C)C(=O)COC(=O)/C=C/c2ccc(C)o2)cc1OC	-	-	-	16µM	.	-
Cc1ccc(Sc2cc(NCCCO)c([N+](=O)[O-])c3nonc23)cc1	-	-	-	13µM	-	-
Cc1ccc(OCC(O)Cn2nnc(-c3cccnc3)n2)c(C)c1 (stereo not given)	.	.	.	.	.	-
N#C/C(=C\c1ccccc1)C(=O)NNS(=O)(=O)c1cccc([N+](=O)[O-])c1	-	-	-	10µM	.	-
COc1ccc(C(C)=O)cc1COC(=O)c1cc(=O)c2ccccc2o1	-	-[0.0914 µM]	-	12.6µM	-	-
Cc1ccc(Nc2c(-c3ccccn3)nc3cc(C)ccn23)cc1	?	-	-	-	-	-
COc1cccc(C(=O)C(C)C(=O)c2cccc(OC)c2)c1	.	.	.	.	.	-
CCC1Sc2ccc(S(=O)(=O)CCC(=O)NCc3ccc(C)o3)cc2NC1=O (stereo not given)	-	-	-	50.1µM	.	-
COc1cccc(-n2cnnc2SC(C)C(=O)Nc2cccc(C(C)=O)c2)c1 (stereo not given)	.	.	.	.	.	-
CCCN1CCC2(CC1)Oc1c(OC)cccc1C1CC(c3ccc4c(c3)OCO4)=NN12 (stereo not given)	.	.	.	.	.	-
Cc1[nH]c2ccccc2c1C(c1ccncc1)N1CCC(C)CC1 (stereo not given)	-	-	-	-	-	-
O=C(C1CCN(Cc2cccs2)CC1)N1CCN(Cc2ccc3c(c2)OCO3)CC1	-	-[11.4 µM]	-	-[11.4 µM]	-	-33
CNC(=O)c1ccc(NC(=O)c2ccc3c(c2)NC(=O)CS3)cc1	.	.	.	.	.	-
C=CCNC(=O)NC(=O)CN1CCN(c2oc(-c3ccco3)nc2C#N)CC1	.	.	.	.	.	-
COc1cc(CCc2ccccc2)c(C(=O)O)c(O)c1CC=C(C)C	-	-	-	-	.	-
Cc1ccc(-c2nc3cnccn3c2Nc2ccc3c(c2)OCO3)o1	-	-	-	-	10µM	-
N#C/C(=C\c1cccnc1)C(=O)Nc1cccc(Cl)c1	-	-	-	-	5.62µM	-
CCOC(=O)c1c(NC(=O)CC2Nc3ccccc3NC2=O)sc(C)c1C (stereo not given)	12.6µM	-	-	-	-	-
CCOC(=O)Cc1csc(NC(=O)NC2(C(F)(F)F)Oc3cc(Cl)c(Cl)cc3O2)n1	-	-	-	?	-	-
